# High-throughput results from PubChem BioAssay.
# The list is not random: actives were taken first. Their share in the collection is about 7.3%.
# SMN2 splice enh = qHTS Assay for Enhancers of SMN2 Splice Variant Expression; HEK293 SMN2-luciferase splicing reporter, luminescence, 30-36 h; Potency, µM (series often up to 46.1 µM), without a hit: top-dose activity change, positive = activation, hits mostly activators; 2.8% of 210,000 active; AID 1458, 2008; also: % of control where 0% means no effect; nearly all actives have a fitted effect of over 55% in size
#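 HEK293 cells carry an SMN2 minigene-luciferase reporter in which exon 7 inclusion puts luciferase in frame. Cells were seeded at 2000 cells/well, attached for 10-12 hours, then exposed to compounds for 30-36 hours at 37C before ONE-Glo luminescence.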
# KinaseGlo FLuc = Counterscreen for Luciferase (Kinase-Glo TM) Inhibition; Luciferin 4-monooxygenase (Photuris pensylvanica), Q27757; Kinase-Glo luciferase, ATP luminescence, 8 min; Potency, µM (series often up to 38.3 µM), for inactives: top-dose activity change, negative = inhibition, usual class: inhibitors; 0.28% of 200,000 active; AID 1379, 2008; also: % is scaled to controls: 0 for no effect and ±100 for the full control effect; nearly all actives have a fitted effect of over 60% in size
#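 Inhibition of Kinase-Glo luciferase light generation was assessed at 10 uM ATP in pH 7.2 imidazole buffer, with luminescence measured after eight minutes at ambient temperature.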
# FLuc modulator = qHTS profiling assay for firefly luciferase inhibitor/activator using purifed enzyme and Km concentrations of substrates (counterscreen for miR-21 project). Luciferin 4-monooxygenase (Photinus pyralis), P08659. purified FLuc, Km substrates, luminescence inhibition. Potency, µM (top dose mostly 57.5 µM), for the others: top-dose activity change, negative = inhibition, usual class: inhibitors. 6.9% of 360,000 active. AID 588342, 2011;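 also: plate controls were vehicle for no effect and reference inhibitor for full effect; nearly all actives have a fitted effect of over 55% in size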
# Target sequence (P08659 whole entry, looked up): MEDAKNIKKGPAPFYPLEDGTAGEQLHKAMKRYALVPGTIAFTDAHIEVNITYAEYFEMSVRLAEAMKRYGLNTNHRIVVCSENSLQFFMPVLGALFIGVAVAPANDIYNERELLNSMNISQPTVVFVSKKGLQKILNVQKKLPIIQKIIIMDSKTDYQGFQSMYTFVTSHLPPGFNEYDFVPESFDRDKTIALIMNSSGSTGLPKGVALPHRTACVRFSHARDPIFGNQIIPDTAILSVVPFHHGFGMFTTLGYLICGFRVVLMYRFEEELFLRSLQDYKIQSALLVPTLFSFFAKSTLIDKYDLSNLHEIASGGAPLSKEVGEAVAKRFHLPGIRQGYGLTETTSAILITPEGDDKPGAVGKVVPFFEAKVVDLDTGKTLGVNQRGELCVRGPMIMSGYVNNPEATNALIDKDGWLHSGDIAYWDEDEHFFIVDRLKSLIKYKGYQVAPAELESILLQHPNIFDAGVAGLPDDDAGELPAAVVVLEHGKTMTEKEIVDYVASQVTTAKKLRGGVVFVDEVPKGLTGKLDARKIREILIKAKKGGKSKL
#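 Purified P. pyralis luciferase (10nM final) with 10uM D-luciferin and 10uM ATP (Km levels) in 50mM Tris acetate pH 7.5, 10mM Mg acetate, 0.01% Tween-20, 0.05% BSA; qHTS 6-point titration, ~60 µM downward; luminescence read.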
# Rab9 prom act = qHTS Assay for Rab9 Promoter Activators; Huh7 Rab9 promoter-luciferase reporter, luminescence, 24 h; 2.8% of 320,000 active; AID 485297, 2010; Potency, µM (doses to about 9.22 µM), for inactives: at the top dose activation, negative = inhibition, usual class: activators; also: % of control where 0% means no effect; nearly all actives have a fitted effect of over 60% in size
#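 Rab9 promoter-driven luciferase in stably transfected Huh7 cells; 1500 cells/well rested 2 h, exposed to compound in DMSO for 24 h at 37 °C, 5% CO2. Luminescence read 10 min after adding luciferase reagent at ambient temperature.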
# ELG1 genotox = qHTS screen for small molecules that induce genotoxicity in human embryonic kidney (HEK293T) cells expressing luciferase-tagged ELG1; Potency, µM (titrated, usually from 46 µM), for inactives: at the highest dose activity change, positive = activation, usual class: activators; HEK293T ELG1-luciferase reporter, luminescence, 16 h; 1.3% of 330,000 active; also: % of control where 0% means no effect; nearly all actives have a fitted effect of over 60% in size
#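 HEK293T cells expressing luciferase-tagged ELG1 were exposed to compound or DMSO vehicle for 16 hr at 37 °C and 5% CO2. Luciferase activity was then measured with ONE-Glo after 30 min at room temperature.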
# NPC1 promoter act = qHTS Assay for NPC1 Promoter Activators. AID 485313, 2010. 2.4% of 320,000 active. Potency, µM (titrated, usually from 9.22 µM), for inactives: at the top dose activation, hits mostly activators. Huh7 NPC1 promoter luciferase reporter, 24 h; also: % of control where 0% means no effect; nearly all actives have a fitted effect of over 60% in size
#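 NPC1 promoter–luciferase Huh7 cells; 24 h compound; luminescence.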
# An asterisk follows results filed as active; ? = inconclusive; nt = no result shown; [ ] = another dose, or the depositor's remark. Calls follow the shape of the dose curve; as a rule, active = well fitted curve in the direction sought with a large enough effect; inconclusive = small, poorly fitted or top-dose-only effect, or another doubt; inactive = no such curve, though single readings can be large; an effect the other way counts as inactive or inconclusive. Potency is read from the fitted curve at half-maximal effect.
SMILES,SMN2 splice enh,KinaseGlo FLuc,FLuc modulator,Rab9 prom act,ELG1 genotox,NPC1 promoter act
CC(C)(C)c1ccc(COC(=O)Nc2ccc(F)cc2)cc1,?,1%,-18%,8%,7%,4%
O=C(CSc1nnc2[nH]c(=O)cc(-c3ccccc3)n12)Nc1cc(C(F)(F)F)ccc1Cl,nt,nt,0.21µM*,nt,nt,nt
N#CC/C(N)=N/NC(=O)CCCNc1ncc(C(F)(F)F)cc1Cl,16µM*,1%,-2%,?,10%,20%
O=C(Cn1ccn(-c2ccc(F)cc2)c(=O)c1=O)NCCc1ccccc1,nt,nt,-5%,nt,nt,nt
Cc1cc(C(=O)Nc2cnc3ccccc3c2)ccc1[N+](=O)[O-],13µM*,1%,?,2.2µM*,?,1.4µM*
O=C(/C=C/c1ccccc1Cl)NC(=S)Nc1ccccc1C(=O)NC1CCCCC1,11%,-1%,17µM*,?,3%,13%
O=C(/C=C/c1ccco1)NCc1ccccn1,10%,0%,-10%,11%,5%,0%
O=C(NC1CCCCC1)c1ccc(-c2ccccc2[N+](=O)[O-])o1,nt,nt,3.8µM*,1.4µM*,2.1µM*,0.71µM*
Cc1ccc(C(=O)c2cc3ccccc3o2)cc1[N+](=O)[O-],-4%,-1%,7.6µM*,2.8µM*,?,?
CCC(Sc1nc2ccccc2c2nc(-c3ccccc3)nn12)C(=O)Nc1cccc(OC)c1 (stereo unspecified),nt,nt,-2%,nt,nt,nt
CCOc1ccc(/C=C/c2nc(C#N)c(N3CCCCC3)o2)cc1,-2%,nt,2%,nt,nt,nt
COc1ccc(NC(=O)O/N=C/c2ccccc2Cl)cc1,nt,nt,30µM*,-2%,16%,4%
Cc1cc(C)cc(-c2nc(-c3ccncc3)no2)c1,-18%,-7%,11µM*,?,21µM*,?
Cc1ccc(NC(=O)N2CCc3ccccc3C2)cc1,11µM*,-2%,12µM*,3.5µM*,8.2µM*,2.8µM*
CCc1c(C)nc2c(-c3ccccc3)c(-c3ccccc3)[nH]n2c1=O,nt,nt,1%,1%,1%,-2%
CN(CCC#N)c1ccc(/C=C(\C#N)c2ccccn2)cc1,1µM*,?,1.5µM*,0.5µM*,0.65µM*,0.5µM*
O=C(NCCCN1CCN(c2ccccc2)CC1)c1ccc2nc(CCc3ccccc3)oc2c1,nt,nt,0%,nt,nt,nt
CCCN1CCN(CCCNC(=O)Cn2c(-c3cccs3)cc3cc(Cl)ccc32)CC1,nt,nt,-1%,nt,nt,nt
CCN1CCN(c2ccc(NC(=O)c3cccc(OCc4ccccc4)c3)cc2)CC1,-20%,15%,?,4%,-2%,-8%
COC(=O)C1(C)C=C(Nc2ccc(OC)cc2)C(=O)N1c1ccc(OC)cc1 (stereo unspecified),10%,-1%,nt,nt,nt,nt
Cc1c(CCC(=O)NCCC(=O)O)c(=O)oc2cc3occ(-c4ccccc4)c3cc12,nt,nt,-18%,3%,4%,-2%
Cc1cc(C(=O)Nc2nc3c(s2)CCCC3)no1,?,?,4.8µM*,0.79µM*,0.79µM*,1.6µM*
COc1ccccc1-c1cc(C(=O)Nc2cc(OC)c(OC)c(OC)c2)no1,-32%,nt,-19%,nt,nt,nt
O=C(NN=C1CCN(Cc2ccccc2)CC1)c1cccc(S(=O)(=O)Nc2ccccc2Cl)c1,5%[1.84 µM],-2%,4%,-3%,0%,-4%
CCc1nnc(NS(=O)(=O)c2ccc(N/C=C/C(=O)c3ccc(C)cc3)cc2)s1,?,-1%,24µM*,-6%,0%,0%
SMILES,SMN2 splice enh,KinaseGlo FLuc,FLuc modulator,Rab9 prom act,ELG1 genotox,NPC1 promoter act
CN(/N=C/c1ccncc1)c1cnc2ccccc2n1,11µM*,-1%,4.8µM*,4µM*,2%,?
CC(=O)Nc1c(-c2ccc3ccccc3c2)nc2ccccn12,nt,nt,1.9µM*,?,21µM*,?
CCN(C(=O)CSc1nnc(Nc2ccc(OC)cc2)s1)C1CCS(=O)(=O)C1 (stereo unspecified),nt,nt,nt,nt,15%,nt
CCOC(=O)c1c(-c2ccccc2)nc2ccc(C)cn12,5%,-5%,9.5µM*,2.2µM*,?,3.5µM*
O=C(Nc1ccc(OC(F)(F)F)cc1)C1=NCCN1,2%,-6%,6.7µM*,2%,10%,?
Cc1ccc2nc(N/N=C\c3ccc([N+](=O)[O-])o3)nc(-c3ccccc3)c2c1,-27%,2%,7.6µM*,3%,-19%,0%
COc1ccccc1NC(=O)/C=C1\NC(=O)CS1,22%,-23%,-15%,1%,5%,-2%
Cc1c(CCC(=O)O)c(=O)oc2cc3occ(-c4ccc(F)cc4)c3cc12,?,3%,?,-3%,3%,-3%
COC(=O)c1cc2sc(C)cc2n1CC(=O)Nc1ccc(C)cc1Cl,0%,nt,1%,nt,nt,nt
O=C(Nc1ccc2ccccc2c1)c1ccc(Cl)cc1Cl,nt,nt,0.34µM*,0.4µM*,2.1µM*,0.22µM*
C/C(=N\NC(=O)c1ccc2c(c1)OCO2)c1ccc(C(=O)O)s1,nt,-22%,?,1%,2%,0%
C/C(=N\NS(=O)(=O)c1ccc(C)c([N+](=O)[O-])c1)c1cc2ccccc2o1,0%,-3%,-10%,0%,-2%,-3%
COc1ccc(-c2nc3scc(CCNS(=O)(=O)c4ccc(Oc5ccccc5)cc4)n3n2)cc1OC,nt,nt,-11%,nt,nt,nt
O=C(CSc1nnc(-c2ccc3c(c2)OCCO3)o1)N1CCCC1,?,-8%,6.7µM*,2.5µM*,?,?
Cc1ccc(S(=O)(=O)Nn2c(O)c(C=C3N=c4ccccc4=N3)sc2=S)cc1,nt,nt,17µM*,2%,-3%,0%
COc1ccc(-n2ncc3c(N4CCN(c5cccc(C)c5)C(C)C4)ncnc32)cc1 (stereo unspecified),nt,nt,-2%,nt,nt,nt
O=C(NN1C(=O)/C(=C/c2ccc(O)cc2)SC1=S)c1ccccc1O,nt,nt,?,-7%,-5%,-1%
Cc1c(CC(=O)NCC(=O)NCC(=O)O)c(=O)oc2c(C)c3oc4c(c3cc12)CCCC4,nt,nt,?,7%,0%,1%
CC1C=CCC2C(=O)N(c3cccc(C(=O)N4CCN(c5ccc(F)cc5)CC4)c3)C(=O)C12 (stereo unspecified),?,-6%,12µM*,3.2µM*,?,2.8µM*
Cc1ccc(Nc2nnc(SCC(=O)NC3CC3)s2)cc1,nt,nt,7.6µM*,6%,4%,0%
COCCN(CCOC)C(=O)c1ccc(Cc2nc3ccccc3[nH]2)cc1,nt,2%,nt,nt,nt,nt
CCCCNc1ncnc2c1cnn2-c1ccc(Cl)cc1,5µM*,0%,2.7µM*,?,2.3µM*,?
C/C(=N\NC(=O)c1ccccc1)c1ccccc1F,5.6µM*,-22%,12µM*,0.56µM*,5.8µM*,1.4µM*
COc1ccc(C(=O)Nc2ccc(OCC(=O)N3CCOCC3)cc2)c(OC)c1OC,nt,nt,13µM*,7%,11%,-1%
